Test results from PubChem BioAssay (NCI).
The panel holds about 83,000 compounds, 20% with a hit somewhere; the sample as a whole holds those more often.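 Note: values are percent growth. 100 is the growth of untreated cells, values between 100 and 0 indicate rising inhibition; between -100 and 0 indicates cell death.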 Unmarked numbers belong to inactive results. Rule for the calls: active = growth percent below 10; inactive = the rest.

Each compound was assayed on SNB-19 CNS (assay: NCI-60 one-dose screen, 48 h (100 = growth as untreated, 0 = no growth, -100 = all killed)). Settings: 10 µM.
`CSc1cc(SC)ncn1` gave a growth of 91%. `CCOC(=O)CNC(=O)CCCCSc1ncnc2nc[nH]c12` showed a growth of 109%. Work on `COc1ccc(OC)c(/C=C/c2nc(SCc3ccccc3)n(-c3ccc(Cl)cc3)n2)c1` yielded a growth of 61.4%. Work on `c1ccc(C(NC2CC3CCC2C3)c2ccccc2)cc1` (stereo unspecified) yielded a growth of 99%. `CN1CCC2(CC1)NC(=O)c1c(c3ccc(Cl)c(Cl)c3n1C)C2C#N` (stereo unspecified) showed a growth of 77.8%. `O=[N+]([O-])c1cccc(N=Cc2ccc3c(c2)OCO3)c1` showed a growth of 130%. Compound `Nc1cc2c(cc1Cl)-c1ccc([N+](=O)[O-])cc1/C2=N\O` has a growth of 93.6%. Work on `COc1ccc(OC)c2c1C(=O)CC2C` (stereo unspecified) yielded a growth of 99.6%. Compound `N#CSCC1CC(O)(c2ccccc2)CC(c2ccc(Cl)cc2)O1` (stereo unspecified) has a growth of 81.5%. Compound `CCOC(=O)C1CCc2c(ccc3ccccc23)N1CCC#N` (stereo unspecified) has a growth of 99%. In the case of `Fc1ccc(-c2nnc(-c3c(-c4ccc(F)cc4)nc4ccccn34)o2)cc1`, the growth is reported as 92.8%. Work on `O=C1/C(=C/c2ccc(Cl)cc2)SC(=Nc2ccc(Cl)cc2)N1Cc1nc2ccccc2[nH]1` yielded a growth of 75%. `CO/N=C(/C(=O)NC1C(=O)N2C(C(=O)O)=C(COC(N)=O)CSC12)c1ccco1` (stereo unspecified) showed a growth of 95.5%. Work on `COc1ccc(C2CC(c3ccc(N(C)C)cc3)=NN2c2ccc(S(N)(=O)=O)cc2)cc1` (stereo unspecified) yielded a growth of 66.6%. For `CN(C)CCNC(=O)c1cccn2c(=O)c3cc4ccccc4cc3nc12`, the growth was 17.6%. `Oc1[nH]c2ccc(Cl)cc2c1/C=c1/ccc2c(c1)N=C(c1cccs1)N=2` was tested, and the growth was 62%.
